Bioassay records as filed in PubChem BioAssay.
CXXC DNA block: qHTS Fluorescence Polarization Assay for Inhibitors of MLL CXXC domain - DNA interaction. Histone-lysine N-methyltransferase 2A (Homo sapiens), Q03164. 290,000 compounds, 0.037% hits. MLL-CXXC / FITC-HOXA9 DNA fluorescence polarization. Potency, µM (highest dose often 115 µM), most hits filed as inhibitors; active = well fitted inhibition curve with a large enough effect in the polarisation, with a control signal flat, not every such curve was filed as active; inconclusive = small, poorly fitted or top-dose-only effect, or effect the other way, or a change in a side signal; inactive = no such curve, though single readings can be large or run the other way; the % refers to the polarisation
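Steps: dispense CXXC domain solution (7 uM) → pin compounds or unlabeled HOX-A9 DNA control → 5 min ambient → add FLSN-HOX-A9 solution (50 nM) → spin → 30 min ambient → fluorescence polarization. Tris pH 7.5/NaCl/DTT/BSA buffer.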
Menin-MLL FL inh: qHTS Assay for Inhibitors Targeting the Menin-MLL Interaction in MLL Related Leukemias: Competition With Fluorescein Labeled MLL-derived Peptide | Fluorescence polarization, fluorescein-MLL peptide displacement from menin | FP activity change, % at 61.4 µM | 290,000 tested, under 10 active; active = well fitted curve in the direction sought with a large enough effect in the polarisation, not every such curve was filed as active; inconclusive = small, poorly fitted or top-dose-only effect, or effect the other way, or a change in a side signal; inactive = no such curve, though single readings can be large or run the other way; the % refers to the polarisation
Menin-MLL TR inh: qHTS Assay for Inhibitors Targeting the Menin-MLL Interaction in MLL Related Leukemias: Competition With Texas Red Labeled MLL-derived Mutant Peptide | O00255 | Menin + Texas Red MLL mutant peptide, fluorescence polarization | Potency, µM (titrated, usually from 61.6 µM), usual class: inhibitors | 270,000 compounds, 0.23% hits | AID 1768, 2009; active = well fitted inhibition curve with a large enough effect in the polarisation, with a control signal flat, not every such curve was filed as active; inconclusive = small, poorly fitted or top-dose-only effect, or effect the other way, or a change in a side signal; inactive = no such curve, though single readings can be large or run the other way; the % refers to the polarisation
ClpP mod: qHTS Assay for Activators of ClpP. ATP-dependent Clp protease proteolytic subunit (Bacillus subtilis (strain 168)), P80244. purified B. subtilis ClpP, FRET peptide cleavage, 20 min. Potency, µM (top dose mostly 57.5 µM). 340,000 compounds, 1.9% hits; active = well fitted falling curve with a large enough effect; inconclusive = small, poorly fitted or top-dose-only effect; inactive = no such curve, though single readings can be large or run the other way; note: the source files actives as falling curves though it sought activators and does not explain the sign; nearly all actives have a fitted effect of over 65% in size
Target sequence (P80244 whole entry, looked up): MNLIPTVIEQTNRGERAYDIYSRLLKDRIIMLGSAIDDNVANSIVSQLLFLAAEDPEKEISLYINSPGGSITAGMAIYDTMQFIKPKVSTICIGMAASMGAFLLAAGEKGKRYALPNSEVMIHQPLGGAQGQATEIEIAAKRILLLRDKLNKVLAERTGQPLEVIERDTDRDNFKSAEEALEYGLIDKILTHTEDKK
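Purified B. subtilis ClpP, 10 microg/mL final in Tris/HCl pH8 with KCl, BSA, glycerol and Tween-20, cleaved an Abz/nitrotyrosine-quenched decapeptide. Fluorescence (ex 320, em 430) was read at 0 and 20 min at room temperature. Delta was normalized to 5.8 microM ADEP and DMSO/no-enzyme controls.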
p53 reactivation: qHTS assay for re-activators of p53 using a Luc reporter | H1299 p53-A138V BP100-luciferase reporter, luminescence, 24 h | Potency, µM (series often up to 92.2 µM), actives largely listed as activators | 320,000 compounds, 0.063% hits | AID 504706, 2011; active = well fitted activation curve with a large enough effect; inconclusive = small, poorly fitted or top-dose-only effect; inactive = no such curve, though single readings can be large or run the other way; note: nearly all actives have a fitted effect of over 45% in size
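p53-null H1299 cells stably carrying temperature-sensitive p53-A138V and a BP100-luciferase reporter were pinned with compounds (4-point, 1:5 series) and held 24 hrs at 37 deg C. Luminescence was read 10 min after detection reagent.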
A number is an active result; i = inactive; ? = inconclusive; nt = not tested or not shown; [ ] = remark or other dose. Many of the other results were omitted from the sample, so hits are more common in it than they were.

SMILES | CXXC DNA block | Menin-MLL FL inh | Menin-MLL TR inh | ClpP mod | p53 reactivation
CC(c1nc2ccccc2[nH]1)n1c(=O)c(-c2cccs2)nc2ccccc21 (stereo not given) | nt | nt | nt | 22.4µM | nt
CCC(C)(C)c1ccc(CC(C)CN2C[C@@H](C)O[C@@H](C)C2)cc1 (stereo not given in full) | i | i | i | nt | nt
CCC(C)NC(=O)CSC1=Nc2ccccc2C2=NC(CC(=O)NCc3ccc(F)cc3)C(=O)N12 (stereo not given) | i | i | i | 32µM | i
O=C(C[n+]1cccc2cccc(O)c21)c1ccccc1 | nt | nt | nt | i | nt
O=C(CNC(=O)c1ccc(Cl)cc1)OCC(=O)c1ccccc1 | ? | i | i | i | i
COc1ccccc1N1CCN(CC(O)COc2c(OC)cccc2OC)CC1 (stereo not given) | i | i | i | i | i
Cc1ccc(C)c(N2CCN(C(=O)C3CCCN(S(=O)(=O)c4ccc5c(c4)oc(=O)n5C)C3)CC2)c1 (stereo not given) | nt | nt | nt | i | nt
N#Cc1ccc2ccn(CC(=O)NCc3ccccc3)c2c1 | i | i | i | 25.1µM | i
COC(=O)c1ccccc1S(=O)(=O)NC(=O)c1ccccc1 | i | i | i | 20µM | i
Fc1ccc2[nH]c3c(NCc4ccco4)ncnc3c2c1 | nt | nt | nt | i | nt
CCOc1ccccc1NC(=O)Nc1ccc2nc(N3CCN(C)CC3)cc(C)c2c1 | nt | nt | nt | 11µM | nt
COc1ccc(C(=O)Nc2nnc(SCc3cc(=O)n4cccc(C)c4n3)s2)cc1 | nt | nt | nt | i | nt
Cc1ccc(C2C=C(c3ccc(Cl)cc3)Nc3nc(NC(=O)c4ccco4)nn32)cc1 (stereo not given) | nt | nt | nt | i | nt
COc1cc(/C=C/C(=O)O)cc(S(=O)(=O)NCCCO)c1OC | i | i | i | 28.2µM | i
Cc1cc(/C=C/c2ccnc3ccccc23)ccc1N(C)C | nt | nt | nt | i | nt
Cn1c2ccc(F)cc2c2ncn(CCCN(CCO)CCO)c(=O)c21 | i | i | ? | 28.2µM | i
COc1cccc(CNC(=O)c2cc(-c3ccc(Cl)s3)nc3ccccc23)c1 | nt | nt | nt | 3.16µM | nt
COc1cc2c(cc1O)CCN[C@@]21CS[C@H]2c3c(OC(C)=O)c(C)c4c(c3C(COC1=O)N1C2C2c3c(cc(C)c(OC)c3O)CC([C@@H]1O)N2C)OCO4 (stereo not given in full) | i | i | i | nt | nt
CCCCN(CCC#N)c1ccc(/C=C/c2ccnc3ccccc23)cc1 | nt | nt | nt | i | nt
c1ccc2c(CCc3c[nH]c4ccccc34)ccnc2c1 | nt | nt | nt | i | nt
CC(C)CN(C(=O)CCC(=O)OCC(=O)N(C)c1ccccc1)c1c(N)n(CC(C)C)c(=O)[nH]c1=O | nt | nt | nt | 28µM | i
CC(=O)c1cc2c(cc1NC(=O)C1CC=CCC1C(=O)O)OCO2 (stereo not given) | i | i | i | i | i
Cc1ccccc1OCC(=O)Nc1cc(C)c(O)c(-c2nc3ccccc3o2)c1 | nt | nt | nt | i | nt
CC1(C)CC(=O)c2cc(OCC(=O)N3CCOCC3)ccc2O1 | i | i | nt | 28µM | i
CCc1cc2c(CN3CCN(CCO)CC3)cc(=O)oc2cc1O | i | i | i | 14µM | i
SMILES | CXXC DNA block | Menin-MLL FL inh | Menin-MLL TR inh | ClpP mod | p53 reactivation
O=C(O)CCCNc1cc(N2CCN(C(=O)c3ccco3)CC2)c2noc3c2c1C(=O)c1ccccc1-3 | ? | ? | 16µM | i | i
Cc1ccnc(NC(=O)c2ccc(NS(=O)(=O)/C=C/c3ccccc3)cc2)c1 | nt | nt | nt | 28.2µM | i
Cc1ccc(-c2nc3cc(NC(=O)C(C)C)ccc3o2)cc1C | i | i | i | 28µM | i
Cc1nn(C)c2c1c(-c1ccccc1)cc(=O)n2Cc1ccccc1Cl | nt | nt | nt | 28µM | nt
CCOC(=O)Cc1cc(C(=O)Nc2ccc(Br)cc2)sc1-c1ccc(C)cc1 | nt | nt | nt | 22µM | nt
CCN(CC)CCN(C)c1ccc(/C=C/c2ccnc3ccccc23)cc1 | nt | nt | nt | i | nt
CCOc1ccc(C(=O)Nc2ccc3oc(-c4cccnc4)nc3c2)cc1 | nt | nt | nt | i | nt
Cc1ccccc1C(=O)NCC(=O)NC1CC1 | nt | nt | nt | i | i
COC(=O)C1=C(C(=O)OC)[C@@H]2N(C)c3ccc(OC)cc3[C@@]23C[C@@H](C(=O)OC)N(S(=O)(=O)c2ccc(C(F)(F)F)cc2)C3=N1 | nt | i[11.7 µM] | i[11.7 µM] | nt | nt
CCOC(=O)c1c(NC(=O)C2CCCO2)sc(C(N)=O)c1C (stereo not given) | i | i | i | 28µM | i
